Pol beta inh – qHTS Assay for Inhibitors of DNA Polymerase Beta | P06746 | Pol beta primer extension/strand displacement, fluorescence kinetic | Potency, µM (series often up to 114 µM), without a hit: top-dose activity change, negative = inhibition, usual class: inhibitors | 340,000 compounds, 1.3% hits; also: potency is read from the fitted curve at half-maximal effect; % is scaled to controls: 0 for no effect and ±100 for the full control effect
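Preincubation: enzyme (10 nM) with compound, 15 min, RT. Reaction: substrate added to 50 nM final. Reads: 0 and 10 min. Analysis: normalized, Hill fit.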
POLK inh – qHTS for Inhibitors of Polymerase Kappa; purified Pol kappa, fluorescent DNA synthesis assay, 10 min; Potency, µM (series often up to 107 µM), for inactives: at the top dose activity, negative = inhibition, hits mostly inhibitors; 400,000 compounds, 0.53% hits; AID 588579, 2011; also: potency is read from the fitted curve at half-maximal effect; % is scaled to controls: 0 for no effect and ±100 for the full control effect
Target sequence (Q9UBT6 whole entry, looked up): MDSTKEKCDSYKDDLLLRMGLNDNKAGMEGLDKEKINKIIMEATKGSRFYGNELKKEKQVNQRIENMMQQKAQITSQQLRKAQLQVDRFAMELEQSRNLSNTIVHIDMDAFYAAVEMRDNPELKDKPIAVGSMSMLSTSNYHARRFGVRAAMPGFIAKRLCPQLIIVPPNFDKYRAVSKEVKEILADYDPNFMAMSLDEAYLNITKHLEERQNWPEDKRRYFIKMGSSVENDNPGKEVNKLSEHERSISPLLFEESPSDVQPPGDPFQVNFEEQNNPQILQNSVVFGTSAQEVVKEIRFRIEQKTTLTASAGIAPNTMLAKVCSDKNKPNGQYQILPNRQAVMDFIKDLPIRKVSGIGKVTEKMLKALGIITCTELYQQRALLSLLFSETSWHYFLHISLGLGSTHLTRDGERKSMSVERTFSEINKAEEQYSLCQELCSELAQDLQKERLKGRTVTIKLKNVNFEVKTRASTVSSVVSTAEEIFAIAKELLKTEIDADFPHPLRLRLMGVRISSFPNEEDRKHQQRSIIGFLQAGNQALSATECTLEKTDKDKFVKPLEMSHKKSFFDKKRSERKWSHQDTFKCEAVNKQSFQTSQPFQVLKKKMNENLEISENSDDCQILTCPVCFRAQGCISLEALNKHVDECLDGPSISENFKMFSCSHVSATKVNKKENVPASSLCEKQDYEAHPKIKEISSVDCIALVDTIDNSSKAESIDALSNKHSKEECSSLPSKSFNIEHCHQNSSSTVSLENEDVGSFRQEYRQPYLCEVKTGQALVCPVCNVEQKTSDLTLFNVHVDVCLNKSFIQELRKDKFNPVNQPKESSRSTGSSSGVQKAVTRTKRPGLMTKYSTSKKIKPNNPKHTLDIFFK
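Activity was followed as the change in fluorescence between reads at 0 and 10 min after starting the reaction with 50 nM substrate. Beforehand, 10 nM polymerase had been preincubated with compound for 15 min at room temperature.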
PI5P4Ka inh – qHTS for Inhibitors of phosphatidylinositol 5-phosphate 4-kinase (PI5P4K); PI5P4Kalpha enzyme, ADP-Glo luminescence, 60 min; hits give low values; max response, %; 330,000 compounds, 1.2% hits; AID 652105, 2013; active = max response of -50% or lower; inconclusive = between -30% and -50%; inactive = -30% or higher; also: value at the top dose of about 77 µM; % is scaled to controls: 0 for no effect and ±100 for the full control effect
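Quantitative HTS of the MLSMR library against PI5P4Kalpha with substrate. ATP added last at 5 microM final; room temperature, 60 minutes. Remaining ATP depleted, ADP converted and read as luminescence.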
Pol eta inh – qHTS for Inhibitors of Polymerase Eta | recombinant Pol eta, fluorescent DNA replication assay | Potency, µM (titrated, usually from 114 µM), inactives show top-dose activity change, negative = inhibition, hits mostly inhibitors | AID 588591, 2011 | 390,000 compounds, 1.2% hits; also: potency is read from the fitted curve at half-maximal effect; % is scaled to controls: 0 for no effect and ±100 for the full control effect
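Fluorescent replication assay: 50 nM final substrate added after a 15 min room-temperature compound preincubation with 10 nM enzyme. Signal taken at 0 min and again at 10 min.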
FEN1 inh – qHTS Assay for the Inhibitors of Human Flap endonuclease 1 (FEN1); P39748; Recombinant FEN1 flap cleavage, fluorescence, 15 min; Potency, µM (doses to about 114 µM), without a hit: top-dose activity change, negative = inhibition, actives largely listed as inhibitors; 390,000 compounds, 0.35% hits; also: potency is read from the fitted curve at half-maximal effect; % is scaled to controls: 0 for no effect and ±100 for the full control effect; nearly all actives have a fitted effect of over 65% in size
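Steps: FEN1 (10 nM) dispensed; compound added by pin tool; 15 min at room temperature; substrate added to 50 nM final; reads at 0 min and 15 min; data normalized and fitted (four-parameter Hill).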
Pol iota inh – qHTS for Inhibitors of Polymerase Iota; DNA polymerase iota (Homo sapiens), Q9UNA4; Pol iota fluorescent replication assay, 10 min; 390,000 compounds, 1% hits; Potency, µM (titrated, usually from 115 µM), for the others: top-dose activity, negative = inhibition, usual class: inhibitors; AID 588590, 2011; also: potency is read from the fitted curve at half-maximal effect
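Fluorescent replication assay read twice, at 0 min and 10 min after adding 50 nM (final) substrate. Enzyme (10 nM) and compounds were first incubated 15 min at room temperature; enzyme-free buffer wells were negative controls.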
Numbers without * were called inactive; [ ] = remark or other dose. Hits are enriched below; roughly 2.8% of the tested compounds scored in any of these assays. Unless noted, calls follow the shape of the dose curve; as a rule, active = well fitted curve in the direction sought with a large enough effect; inconclusive = small, poorly fitted or top-dose-only effect, or another doubt; inactive = no such curve, though single readings can be large; an effect the other way counts as inactive or inconclusive.

For O=C(O)CCc1c2ccc(=O)c(O)c-2oc2c(O)c(O)ccc12 the results were POLK inh -45.8%, FEN1 inh 1.41µM* and Pol iota inh inconclusive.
`COc1ccc(C2COc3cc(O)ccc3C2)c(OC)c1O` (stereo unspecified) gave POLK inh 8.7%, PI5P4Ka inh -5.5, Pol eta inh -0.5%, FEN1 inh -5.2% and Pol iota inh 79.4µM*.
Screening CCOc1cc(NC(=O)c2ccco2)c(OCC)cc1NC(=O)c1cc(OC)c(OC)c(OC)c1 returned Pol beta inh -5.7%, POLK inh -10.6%, PI5P4Ka inh 0.9, Pol eta inh -4.1%, FEN1 inh -9.9% and Pol iota inh 39.3%.
Screening COc1ccc(-n2c(COc3cccc4ccccc34)nnc2SC(C)C(=O)O)cc1 (stereo unspecified) returned Pol beta inh 7.5%, POLK inh -5.2%, PI5P4Ka inh -96.9*, Pol eta inh -11.5%, FEN1 inh 5.7% and Pol iota inh -15.3%.
`COc1ccc(-c2nc(CNC(=O)NC3CCCCC3)c(C)o2)c(OC)c1` gave Pol beta inh 10.8%, POLK inh -5.0%[60.1 µM], Pol eta inh -3.7%, FEN1 inh 0.1% and Pol iota inh 26.2%.
Screening CCc1oc2ccccc2c1C(=O)c1cc(Br)c(O)c(Br)c1 returned Pol beta inh 50.1µM*, POLK inh -17.9%, PI5P4Ka inh -9.4, Pol eta inh -18.0%, FEN1 inh 1.8% and Pol iota inh 15.6%.
Screening O=C(O)/C=C/c1ccc(S(=O)(=O)NCc2ccco2)cc1 returned Pol beta inh -29.2%, POLK inh -23.1%, PI5P4Ka inh 5.9, Pol eta inh 35.5µM*, FEN1 inh -9.4% and Pol iota inh -21.7%.
For COCC(=O)Nc1cc(C)cn(Cc2ccccc2Cl)c1=O the results were Pol beta inh -0.2%, POLK inh 2.5%, PI5P4Ka inh 1.0, Pol eta inh -3.0%, FEN1 inh -3.7% and Pol iota inh 126.2%.
`O=C(O)CN(CC(=O)O)Cc1cc2c(-c3ccccc3C(=O)O)c3cc(CN(CC(=O)O)CC(=O)O)c(=O)cc-3oc2cc1O` gave POLK inh 7.08µM*.
For COC(=O)[C@H](CC(C)C)NC(=O)Cn1cnc2c(NCc3ccccc3)ncnc21 the results were POLK inh 6.6%, PI5P4Ka inh 1.2, Pol eta inh -11.6%, FEN1 inh -2.5% and Pol iota inh -3.3%.
For O=C(Nc1ccc(Oc2ccccc2)cc1)C1CCCO1 (stereo unspecified) the results were Pol beta inh 79.4µM*, POLK inh -10.0%, Pol eta inh 10.1%, FEN1 inh -15.7% and Pol iota inh -13.1%.
Screening CCOC(=O)c1c(C)oc2c(F)c(F)c(F)c(F)c2c1=O returned Pol beta inh -22.3%, POLK inh 79.4µM*, PI5P4Ka inh -18.7, Pol eta inh inconclusive, FEN1 inh -1.7% and Pol iota inh inconclusive.
Screening Nc1cccc2c(=O)c3ccccc3[nH]c12 returned Pol beta inh 44.7µM*, POLK inh -4.0%, PI5P4Ka inh -15.0, Pol eta inh -7.3%, FEN1 inh -33.4% and Pol iota inh 17.0%.
`CN(C)c1ccc(-c2nnc3n(Cc4ccccc4)c(=O)c4ccccc4n23)cc1` gave Pol beta inh -11.6%, POLK inh -10.2%, Pol eta inh -15.7%, FEN1 inh 0.0% and Pol iota inh 14.1%.

Screens: PubChem BioAssay, National Center for Advancing Translational Sciences (NCATS)
